This passage reports growth inhibition results from PubChem BioAssay (NCI).

Molecules are shown by their SMILES. About 79,000 compounds went through this panel and 15% of them were active in at least one assay; those are over-represented in the sample as a whole. A number with no mark means an inactive call. The source made the active and inactive calls. No stated cut-off is given here; in the data, active means growth inhibition above about 70%; inactive means the rest.

A short description of experiment [1]: NCI Yeast Anticancer Drug Screen. Data for the rad50 strain (AID 155).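 Further: 0% = growth of vehicle-only cultures of the same strain.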 The conditions noted are these: S. cerevisiae rad50 strain growth inhibition, active compounds read high. Summed up: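 Growth of the mutant yeast was measured after compound exposure and referenced to vehicle-treated cultures.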
Experiment [2] is described as follows: NCI Yeast Anticancer Drug Screen. Data for the mec2-1 strain (AID 157). The conditions noted are these: S. cerevisiae mec2-1 strain, active compounds read high. An outline of the steps: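 Using mec2-1 yeast: add compound, measure growth, express inhibition versus vehicle-treated cultures.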
Experiment [3] can be described thus: NCI Yeast Anticancer Drug Screen. Data for the sgs1 mgt1 strain (AID 161).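 Further: 0% = growth of cultures given vehicle only.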 The note with it: S. cerevisiae sgs1 mgt1 strain, active compounds read high. Summed up: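 Growth of a repair-deficient yeast mutant was monitored after compound treatment and expressed as inhibition relative to vehicle-treated cultures.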
A short description of experiment [4]: NCI Yeast Anticancer Drug Screen. Data for the cln2 rad14 strain (AID 165).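 Further: 0% = growth equal to vehicle treated cultures.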 The conditions noted are these: S. cerevisiae cln2 rad14 strain, active compounds read high. An outline of the steps:
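Yeast strain cln2 rad14, bearing defects in cell cycle control and DNA repair, serves as the test system; values reflect growth inhibition compared with vehicle.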

Experiment [5] is described as follows: NCI Yeast Anticancer Drug Screen. Data for the bub3 strain (AID 167). The note with it: S. cerevisiae bub3 mutant strain, active compounds read high. Summed up: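 Whole-cell yeast assay. The mutant strain was incubated with compounds, and growth inhibition was determined by comparison with vehicle-treated cells.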
Experiment [6] is described as follows: NCI Yeast Anticancer Drug Screen. Data for the mlh1 rad18 strain (AID 175). The conditions noted are these: S. cerevisiae mlh1 rad18 strain growth inhibition, active compounds read high. An outline of the steps: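 Steps: expose repair-defective yeast to compound; measure growth; express inhibition against vehicle-treated controls.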
The mark [7] stands for this setting: at 5.0 µM (retest, dose inferred, filed as 0.5).
The mark [8] stands for this setting: at 50.0 µM (retest, dose inferred, filed as 5.0).

For the molecule `CCCCN(CCC=C1c2ccccc2Oc2ccccc21)CCCC`, the growth inhibition in experiment [1] (setting [7]) is 7%; in experiment [1] (setting [8]), 99% (active); in experiment [1] (at 50.0 µM) it was 99.7% (active); in experiment [2] (setting [7]), 4%; in experiment [2] (setting [8]) it was 99% (active); in experiment [2] (at 50.0 µM), 99.7% (active). For the same molecule, the growth inhibition is 9% in experiment [3] (setting [7]); 99% (active) in experiment [3] (setting [8]); 99.7% (active) in experiment [3] (at 50.0 µM); 4% in experiment [4] (setting [7]); 99% (active) in experiment [4] (setting [8]); 99% (active) in experiment [4] (at 50.0 µM). The growth inhibition in experiment [5] (setting [7]) was 6%; in experiment [5] (setting [8]), 99% (active); in experiment [5] (at 50.0 µM), 11.7%; in experiment [6] (setting [7]), 5%; in experiment [6] (setting [8]), 99% (active); in experiment [6] (at 50.0 µM), 99.6% (active).
As to `CNC(=O)c1ccc(OC)cc1C1(O)c2ccccc2CCc2ccccc21`, the growth inhibition in experiment [1] (setting [7]) was 40%; in experiment [1] (setting [8]) it was 64%; in experiment [1] (at 50.0 µM) it was 58.6%; in experiment [2] (setting [7]) it was 34%; in experiment [2] (setting [8]) it was 49%; in experiment [2] (at 50.0 µM), 45%. The growth inhibition in experiment [3] (setting [7]) was 36%; in experiment [3] (setting [8]), 78% (active); in experiment [3] (at 50.0 µM), 80.5% (active); in experiment [4] (setting [7]), 27%; in experiment [4] (setting [8]) it was 49%; in experiment [4] (at 50.0 µM), 46.4%. The growth inhibition is 37% in experiment [5] (setting [7]); 87% (active) in experiment [5] (setting [8]); 58.8% in experiment [5] (at 50.0 µM); 46% in experiment [6] (setting [7]); 76% (active) in experiment [6] (setting [8]); 58.8% in experiment [6] (at 50.0 µM).
Consider `COC(=O)C(C#N)=C(SC)SC`, for which the growth inhibition in experiment [1] (setting [7]) was 7%; in experiment [1] (setting [8]), 99% (active); in experiment [1] (at 50.0 µM) it was 99.3% (active); in experiment [2] (setting [7]) it was 4%; in experiment [2] (setting [8]), 99% (active); in experiment [2] (at 50.0 µM) it was 98.2% (active). Further, the growth inhibition in experiment [3] (setting [7]) is 17%; in experiment [3] (setting [8]), 99% (active); in experiment [3] (at 50.0 µM) it was 99.5% (active); in experiment [4] (setting [7]), -3%; in experiment [4] (setting [8]), 98% (active); in experiment [4] (at 50.0 µM), 95.2% (active). Further, the growth inhibition in experiment [5] (setting [7]) is 1%; in experiment [5] (setting [8]), 99% (active); in experiment [5] (at 50.0 µM), 98.9% (active); in experiment [6] (setting [7]) it was 41%; in experiment [6] (setting [8]), 99% (active); in experiment [6] (at 50.0 µM), 99.1% (active).
Take `N#CC1C(=O)SC2c3ccccc3C(=O)c3ccccc3C12` (stereo not given): the growth inhibition is -3% in experiment [1] (setting [7]); 51% in experiment [1] (setting [8]); 63.8% in experiment [1] (at 50.0 µM); -28% in experiment [2] (setting [7]); -4% in experiment [2] (setting [8]); 0.05% in experiment [2] (at 50.0 µM). In addition, the growth inhibition was -6% in experiment [3] (setting [7]); 5% in experiment [3] (setting [8]); 38% in experiment [3] (at 50.0 µM); 6% in experiment [4] (setting [7]); 36% in experiment [4] (setting [8]); 42.6% in experiment [4] (at 50.0 µM). Moreover, the growth inhibition in experiment [5] (setting [7]) was -8%; in experiment [5] (setting [8]), 27%; in experiment [5] (at 50.0 µM), 32.8%; in experiment [6] (setting [7]), -8%; in experiment [6] (setting [8]), 58%; in experiment [6] (at 50.0 µM), 69.8%.
As for `O=C(O)CCCc1ccc2c(c1Br)C=CC2`, the growth inhibition in experiment [1] (setting [7]) was 10%; in experiment [1] (setting [8]), 68%; in experiment [1] (at 50.0 µM), 72.3% (active); in experiment [2] (setting [7]), 13%; in experiment [2] (setting [8]) it was 72% (active); in experiment [2] (at 50.0 µM), 63.6%. Besides, the growth inhibition was 11% in experiment [3] (setting [7]); 73% (active) in experiment [3] (setting [8]); 87.2% (active) in experiment [3] (at 50.0 µM); 11% in experiment [4] (setting [7]); 74% (active) in experiment [4] (setting [8]); 72.9% (active) in experiment [4] (at 50.0 µM). The growth inhibition was 8% in experiment [5] (setting [7]); 86% (active) in experiment [5] (setting [8]); 94% (active) in experiment [5] (at 50.0 µM); 3% in experiment [6] (setting [7]); 76% (active) in experiment [6] (setting [8]); 79.6% (active) in experiment [6] (at 50.0 µM).
On to `CCN(CC)CCNc1ccc2nnn3c4ccc([N+](=O)[O-])cc4c(=O)c1c23`, for which the growth inhibition is 16% in experiment [1] (setting [7]); 35% in experiment [1] (setting [8]); 66.5% in experiment [1] (at 50.0 µM); 1% in experiment [2] (setting [7]); 12% in experiment [2] (setting [8]); 26% in experiment [2] (at 50.0 µM). In addition, the growth inhibition in experiment [3] (setting [7]) is 5%; in experiment [3] (setting [8]), 15%; in experiment [3] (at 50.0 µM), 66%; in experiment [4] (setting [7]), 24%; in experiment [4] (setting [8]), 27%; in experiment [4] (at 50.0 µM), 36.2%. In addition, the growth inhibition in experiment [5] (setting [7]) was 9%; in experiment [5] (setting [8]) it was 35%; in experiment [5] (at 50.0 µM), 37.9%; in experiment [6] (setting [7]), 11%; in experiment [6] (setting [8]), 30%; in experiment [6] (at 50.0 µM), 76% (active).
With `Cc1ccc(C)c(N2C(=O)C(=O)C(c3nc4ccccc4o3)/C(=N\NC(=O)c3ccccc3O)C2=O)c1` (stereo not given), the growth inhibition is 6% in experiment [1] (setting [7]); 21% in experiment [1] (setting [8]); 62.3% in experiment [1] (at 50.0 µM); 1% in experiment [2] (setting [7]); 29% in experiment [2] (setting [8]); 55.2% in experiment [2] (at 50.0 µM). For the same molecule, the growth inhibition in experiment [3] (setting [7]) was 7%; in experiment [3] (setting [8]) it was 21%; in experiment [3] (at 50.0 µM), 63%; in experiment [4] (setting [7]), 8%; in experiment [4] (setting [8]) it was 33%; in experiment [4] (at 50.0 µM), 53.6%. The growth inhibition is 6% in experiment [5] (setting [7]); 29% in experiment [5] (setting [8]); 27.4% in experiment [5] (at 50.0 µM); 5% in experiment [6] (setting [7]); 7% in experiment [6] (setting [8]); 71.9% (active) in experiment [6] (at 50.0 µM).
For `C[C@]12CCC3[C@@H](CC[C@@H]4c5nonc5CC[C@]34C)C1CCC(=O)N2` (stereo not given in full), the growth inhibition is 10% in experiment [1] (setting [7]); 24% in experiment [1] (setting [8]); 50.1% in experiment [1] (at 50.0 µM); 5% in experiment [2] (setting [7]); 17% in experiment [2] (setting [8]); -4.95% in experiment [2] (at 50.0 µM). Further, the growth inhibition in experiment [3] (setting [7]) was 11%; in experiment [3] (setting [8]), 27%; in experiment [3] (at 50.0 µM) it was 51.5%; in experiment [4] (setting [7]), 7%; in experiment [4] (setting [8]) it was 13%; in experiment [4] (at 50.0 µM), -3.6%. In addition, the growth inhibition in experiment [5] (setting [7]) was 6%; in experiment [5] (setting [8]) it was 48%; in experiment [5] (at 50.0 µM), 31.9%; in experiment [6] (setting [7]), 16%; in experiment [6] (setting [8]) it was 21%; in experiment [6] (at 50.0 µM), 25.4%.
Consider `CCOC(=O)/C=C(\C)Sc1cc(O)c2ccccc2c1O`, for which the growth inhibition in experiment [1] (setting [7]) is -3%; in experiment [1] (setting [8]), 22%; in experiment [1] (at 50.0 µM), 68.9%; in experiment [2] (setting [7]), -1%; in experiment [2] (setting [8]), 28%; in experiment [2] (at 50.0 µM) it was 79.5% (active). The growth inhibition was 1% in experiment [3] (setting [7]); 37% in experiment [3] (setting [8]); 72.5% (active) in experiment [3] (at 50.0 µM); 1% in experiment [4] (setting [7]); 3% in experiment [4] (setting [8]); 8% in experiment [4] (at 50.0 µM). In addition, the growth inhibition was -5% in experiment [5] (setting [7]); 15% in experiment [5] (setting [8]); 73% (active) in experiment [5] (at 50.0 µM); -2% in experiment [6] (setting [7]); 53% in experiment [6] (setting [8]); 76.1% (active) in experiment [6] (at 50.0 µM).
With `CN(C)c1nc(=Nc2ccc(N=c3nc(N(C)C)ss3)cc2)ss1`, the growth inhibition in experiment [1] (setting [7]) is 0%; in experiment [1] (setting [8]) it was 97% (active); in experiment [1] (at 50.0 µM), 91.8% (active); in experiment [2] (setting [7]), 4%; in experiment [2] (setting [8]) it was 96% (active); in experiment [2] (at 50.0 µM), 92.8% (active). In addition, the growth inhibition in experiment [3] (setting [7]) was 28%; in experiment [3] (setting [8]), 98% (active); in experiment [3] (at 50.0 µM) it was 88.2% (active); in experiment [4] (setting [7]) it was -4%; in experiment [4] (setting [8]), 93% (active); in experiment [4] (at 50.0 µM), 69%. The growth inhibition in experiment [5] (setting [7]) was 4%; in experiment [5] (setting [8]), 98% (active); in experiment [5] (at 50.0 µM), 93.4% (active); in experiment [6] (setting [7]), 11%; in experiment [6] (setting [8]) it was 98% (active); in experiment [6] (at 50.0 µM), 96.9% (active).
